Most compounds without a hit are left out; they make up all but 15% or so of the library.
Pf growth 48h = P. falciparum growth inhibition at 48 hours (one generation); P. falciparum luciferase growth in erythrocytes, 48 h; hit rate 5.9% among 310,000; Potency, µM (titrated, usually from 28.7 µM), for the others: at the highest dose activity change, negative = inhibition, hits mostly inhibitors; note: potency is the fitted concentration of half-maximal effect; % is set by controls: 0 for no effect and ±100 for the full control effect
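Luminescence readout; reporter = integrated firefly luciferase in P. falciparum. RBC culture at 2% hematocrit, 0.1% parasitemia final, 37 C/5% CO2; decreased signal taken as growth inhibition.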
Sm TGR block = blocks Schistosoma mansoni thioredoxin glutathione reductase; hit rate 3% among 360,000; purified TGR, DTNB reduction, TNB absorbance 405 nm; Q962Y6; Potency, µM (top dose mostly 114 µM), for inactives: at the highest dose activity change, negative = inhibition, hits mostly inhibitors; note: potency is the fitted concentration of half-maximal effect; % is set by controls: 0 for no effect and ±100 for the full control effect; nearly all actives have a fitted effect of over 60% in size
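TGR 20 nM + NADPH 100 uM (dispensed conc.), cpd preinc 15 min RT; start with NADPH (500 uM addition) then DTNB (15 mM addition). Kinetic TNB absorbance, 405 nm filter. Four-parameter Hill fit across titration.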
SARS PLpro yeast = inhibitors of SARS-CoV papain-like protease in yeast; Potency, µM (top dose mostly 32.9 µM), without a hit: at the top dose activity, positive = growth rescue, most hits filed as activators; S. cerevisiae expressing SARS-CoV PLpro, growth rescue; AID 485353; hit rate 0.19% among 330,000; calls by dose curve; note: potency is the fitted concentration of half-maximal effect; 0% is about no effect; nearly all actives have a fitted effect of over 55% in size
HCMV antiviral = blocks human cytomegalovirus replication. HFF cells, HCMV-luciferase reporter, 72 h; active compounds read low. activity change, negative = inhibition, % at 57.5 µM. hit rate 4.5% among 410,000. AID 1259415; in the data active = activity change below about -60%; inconclusive = no clear call, values can overlap the other calls; inactive = above about -39%; note: % is set by controls: 0 for no effect and ±100 for the full control effect
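Inhibition of viral replication was scored as loss of reporter luminescence in HFFs infected with HCMV-luciferase (MOI 1 PFU/cell) for 72 h; compounds tested at 2 doses, normalized to buffer and Salinomycin controls.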
HCV inh = inhibitors of hepatitis C virus infection; Huh7.5.1 HCVcc-Cre infection, luciferase reporter, 44 h; Potency, µM (highest dose often 41.8 µM), for inactives: at the top dose activity change, negative = inhibition, actives largely listed as inhibitors; hit rate 3.4% among 340,000; AID 651820; note: potency is the fitted concentration of half-maximal effect; % is set by controls: 0 for no effect and ±100 for the full control effect
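Reporter virus HCVcc-Cre (~0.5 moi) infects cells exposed to compound; seeding density 1,000 cells/well with 4 h settling beforehand. Luminescence, 15 sec read, taken 44 h post-infection following a 15 min RT substrate incubation.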
Pf growth 96h = P. falciparum growth inhibition at 96 hours. P. falciparum luciferase reporter growth, 96 h. Potency, µM (series often up to 28.7 µM), for inactives: top-dose activity change, negative = inhibition, most hits filed as inhibitors. hit rate 6.9% among 320,000. AID 504834; note: potency is the fitted concentration of half-maximal effect; % is set by controls: 0 for no effect and ±100 for the full control effect
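Readout is luminescence from an integrated firefly luciferase in P. falciparum. Red cells, 2% hematocrit and 0.05% parasitemia final, were cultured with compound through two parasite generations (96 hours) at 37 C, 5% CO2.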
An asterisk follows results filed as active; ? = inconclusive; · = no result shown; [ ] = dose if it differs, or a comment. Unless noted, calls come from the whole dose curve; as a rule, active = well fitted curve in the direction sought with a large enough effect; inconclusive = small, poorly fitted or top-dose-only effect, or another doubt; inactive = no such curve, though single readings can be large; an effect the other way counts as inactive or inconclusive.

SMILES	Pf growth 48h	Sm TGR block	SARS PLpro yeast	HCMV antiviral	HCV inh	Pf growth 96h
CCCN(C(=O)c1cc2ccc3cccnc3c2[nH]1)c1ccc(F)cc1	·	2%	·	6	·	·
CCOC(=O)/C(C#N)=C\c1cc(C)n(-c2ccccc2)c1C	111%	-3%	3%	?	?	313%
CCN(CC)C(=O)c1cn(-c2cccc(OC)c2)c(=O)c2ccccc12	-7%	16%	4%	-6	4%	?
O=S(=O)(c1ccc(F)cc1)N1CCN(c2nc(-c3ccc(F)cc3)cs2)CC1	?	3%	1%	?	-22%	?
O=C(/C=C/c1ccco1)Nc1ccc(Oc2ccc(Cl)cc2)cc1	8.3µM*	-36%	-9%	-68*	8.9µM*	3%
COc1cccc(NC(=O)Cn2c3ccc(F)cc3c3nc4n(c(=O)c32)CCCS4)c1	?	-24%	0%	-61*	5%	?
CCn1cc([N+](=O)[O-])c(C(=O)N2N=C(c3ccc4ccccc4c3)CC2c2cc(Br)ccc2O)n1 (configuration not stated)	3.3µM*	3%	3%	·	?	?
c1ccc(C(Cc2nc(-c3ccncc3)no2)c2ccccc2)cc1	7.4µM*	-1%	-6%	-69*	7.9µM*	-1%
CCC(=O)Nc1ccc(CC)cc1-c1nc2ccccc2n(CC(=O)Nc2cccc(Cl)c2)c1=O	·	6%	·	-8	·	·
CC(=O)N1c2ccc(S(=O)(=O)N3CCCC(C(=O)N4CCC(C)CC4)C3)cc2CC1C (configuration not stated)	?	6%	4%	?	11µM*	?
CSc1nc(Cl)c(C#N)c(-c2ccc(C)cc2)n1	2%	-30%	-4%	?	13%	4%
CCC(=O)N(Cc1cc2ccc(C)cc2[nH]c1=O)c1ccccc1OC	?	89µM*	3%	27	-6%	?
CCCNC(=O)c1ccc(-c2nc(CS(=O)(=O)c3ccc(C)cc3)c(C)o2)cc1	·	40µM*	·	6	·	·
N#Cc1cnc(NN)nc1	10µM*	1%	2%	-35	10%	?
CCNC(=O)c1ccc2c(c1)C1C3CCC(C3)C1C(c1ccccc1)N2 (configuration not stated)	7.4µM*	6%	-72%	-63*	10%	50%
N/C(=N\OC(=O)c1cc(Cl)ccc1Cl)c1ccccn1	158%	-13%	-90%	-15	11µM*	?
Cc1cc(NC(=O)C(C)SCC(=O)Nc2cc(C(F)(F)F)ccc2N2CCCCC2)no1 (configuration not stated)	?	4%	-9%	-20	?	12µM*
Cc1ccc(CN(Cc2ccco2)C(=O)c2ccccc2Cl)o1	·	0%	·	-6	·	·
Cc1ccc(-c2nnc(SCc3nc(N)nc(Nc4ccccc4C)n3)n2N)cc1	-2%	2%	-12%	-36	3%	·
CCOC(=O)/C(=N\Nc1cc(Cl)ccc1Cl)N1CCN(CC)CC1	?	-2%	-12%	5	?	3.3µM*
CCCc1cc(=O)oc2cc(OCC(=O)N3CCN(C(=O)C4COc5ccccc5O4)CC3)ccc12 (configuration not stated)	?	-17%	-4%	48	?	12µM*
O=c1[nH][nH]c(C(F)(F)F)c1C=NCc1cccs1	?	-3%	-1%	-65*	-5%	?
C=CCOC(=O)C1=C[C@@H](c2cn(C(C)=O)c3ccccc23)C[C@@H](OCCCCO)O1	?	0%	-2%	17	-19%	?
C=CCOC(=O)C1=C[C@H](c2ccc(Br)cc2)C[C@H](OCc2ccc(CO)cc2)O1	·	·	·	-3	-10%	·
CCOc1ccc(N2C(=O)/C(=C\c3ccc(O)c(OC)c3)S(=O)(=O)C2c2cccc([N+](=O)[O-])c2)cc1 (configuration not stated)	6%	-3%	1%	23	-1%	-33%[1.15 µM]
SMILES	Pf growth 48h	Sm TGR block	SARS PLpro yeast	HCMV antiviral	HCV inh	Pf growth 96h
CNC(=S)N1CCc2cc(OC)c(OC)cc2C1	31%	0%	0%	10	7%	83%
CCc1c(N)nc(N)nc1Nc1ccc(C)c(C)c1	·	·	·	-33	-25%	·
CN1C(=O)C2(N=c3ccccc3=N2)c2ccccc21	20%	0%	-10%	·	11µM*	9%
C/C(=N\NC(=O)c1ccc(Cl)c(Cl)c1)c1ccccn1	0.59µM*	0%	2%	-99*	0.56µM*	?
Cc1nc(N2CCN(c3ccccn3)CC2)c2c(C)c(C(=O)Nc3ccc(F)cc3F)sc2n1	8.3µM*	-6%	-3%	-13	6%	-15%
CSc1ccc(CN(C)C(=O)CNC(=O)CNS(=O)(=O)c2ccc(C)c(C)c2)cc1	2%	-1%	-2%	-31	?	-9%
Cc1cccn2c(=O)c(-c3nnn[nH]3)cnc12	-2%	·	·	·	·	?
COc1cccc(-n2sc3c(c2=S)-c2cc(OC)ccc2NC3(C)C)c1	?	0%	3%	-24	10µM*	?
Cc1c(NC(=O)C2Cc3ccccc3CN2C(=O)c2ccco2)c(=O)n(-c2ccccc2)n1C (configuration not stated)	·	1%[11.4 µM]	9%	-5	2%	·
Nc1nonc1C(=O)N/N=C/c1ccc(Br)o1	29%	13%	1%	19	1%	14%
Oc1ccccc1N1CCN(c2nc(-c3cccs3)nc3ccccc23)CC1	?	-4%	-3%	?	11µM*	?
Fc1ccc(-c2csc3ncnc(N4CCN(c5ccccc5)CC4)c23)cc1	12µM*	-3%	-5%	-62*	-14%	5.9µM*
CCOC(=O)C1CCCN(C(=O)C2CCN(S(=O)(=O)c3c(C)noc3/C=C/c3ccc(C)cc3)CC2)C1 (configuration not stated)	·	1%	·	12	·	·
COc1ccccc1NC(=O)c1ccc(NC(=O)COC(=O)CCC2CCCC2)cc1	-18%	-1%	-23%	-22	7%	40%
CC1(C)CC[C@]2(C(=O)O)CC[C@]3(C)C(=CC[C@@H]4[C@@]5(C)CC[C@H](O[C@@H]6O[C@H](C(=O)O)[C@@H](O)[C@H](O[C@@H]7OC[C@H](O)[C@H](O)[C@H]7O)[C@H]6O)C(C)(C)[C@@H]5CC[C@]43C)[C@@H]2C1	·	·	0%	-100*	11µM*	·
Cc1cc(N2CCN(C)CC2)nc2ccc(NC(=S)N3CCN(c4ccccn4)CC3)cc12	-32%	1%	0%	-30	-21%	9.3µM*
COc1ccccc1NC(=O)NCc1cccn1Cc1ccccc1	·	14%	·	-6	·	·
CCCC[n+]1ccn(-c2nc3ccccc3nc2[N-]S(=O)(=O)c2cccs2)c1	?	18%	0%	4	17%	5.9µM*
Cc1c(Cl)cccc1NC(=S)Nc1ccccn1	8%	0%	1%	30	-17%	?
